In the library only some 1.2% were active in any assay of this set; here they are far more common.
RGS4-Gao reg: modulates binding of RGS4 to human Galphao; 220,000 tested, 0.33% active; AID 1415; Multiplexed bead flow cytometry; actives lie on both sides; P09471; binding response (% of control), % at 10 µM; in the data active = binding response below about 49% or above about 150%; inactive = in between;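 also: fluorescent Galphao activated with aluminum fluoride binding bead-coupled RGS4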
Target sequence (P09471 whole entry, looked up): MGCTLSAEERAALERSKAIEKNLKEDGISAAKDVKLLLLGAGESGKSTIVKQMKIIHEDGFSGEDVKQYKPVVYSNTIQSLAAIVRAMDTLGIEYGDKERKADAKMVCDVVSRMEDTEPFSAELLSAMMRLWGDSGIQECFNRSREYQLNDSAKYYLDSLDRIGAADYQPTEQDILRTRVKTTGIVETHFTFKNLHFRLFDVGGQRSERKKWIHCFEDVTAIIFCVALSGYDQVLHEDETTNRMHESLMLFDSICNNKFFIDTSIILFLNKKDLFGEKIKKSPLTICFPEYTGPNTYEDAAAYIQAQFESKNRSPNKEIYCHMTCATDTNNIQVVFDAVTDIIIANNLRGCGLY
GSH fluor: compound fluoresces at 488/530 nm on GSH beads; GSH beads flow cytometry, compound fluorescence 488/530 nm; active compounds read high; fluorescence (KMESF) at 10 µM; AID 1776; 190,000 tested, 0.25% active; in the data active = fluorescence above about 89;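 also: glutathione beads carrying GST-tagged Bcl family fusion proteins plus one bare bead set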
RGS7-Gao reg: modulates binding of RGS7 to human Galphao. 220,000 tested, 0.35% active. binding response (% of control), % at 10 µM. Multiplexed bead flow cytometry; actives lie on both sides. P09471; in the data active = binding response below about 49% or above about 150%; inconclusive = no clear call, values can overlap the other calls; inactive = in between;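 also: fluorescent Galphao held in activated GDP-AlF4 state binding bead-coupled RGS7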
Avidin bead fluor: avidin bead compound fluorescence profile | Avidin beads, compound fluorescence 488/530 nm, flow cytometry; active compounds read high | fluorescence (KMESF) at 10 µM | 220,000 tested, 0.38% active; in the data active = fluorescence above about 47
RGS16-Gao HTS: regulators of human RGS16-Galphao interaction. binding response (% of control), % at 10 µM. 220,000 tested, 0.38% active. bead-based flow cytometry RGS16-Galphao binding, fluorescence; actives lie on both sides. O15492+P09471; call rule not given here;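 also: Galphao activated by GDP with aluminum fluoride before binding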
Target sequence (O15492 whole entry, looked up): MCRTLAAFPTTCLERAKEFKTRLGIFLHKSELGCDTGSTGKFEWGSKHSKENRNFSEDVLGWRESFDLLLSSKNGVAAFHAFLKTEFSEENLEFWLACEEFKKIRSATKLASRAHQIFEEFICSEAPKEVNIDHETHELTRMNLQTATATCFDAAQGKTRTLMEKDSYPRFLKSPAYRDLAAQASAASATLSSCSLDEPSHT
Target sequence (P09471 whole entry, looked up): as the sequence (P09471 whole entry, looked up) above
RGS8-Gao reg: modulates binding of RGS8 to human Galphao; multiplexed bead flow cytometry; actives lie on both sides; 220,000 tested, 0.34% active; AID 1423; response (percent of control binding), % at 10 µM; P09471; in the data active = response below about 60% or above about 140%; inactive = in between;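 also: Galphao activated as the GDP aluminium fluoride complex binding bead-coupled RGS8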
Each line names hits and unclear results; the compound was inactive in the other large screens; [ ] = dose if it differs, or a comment.

N#Cc1c(-c2ccccc2)ccn(Cc2ccc(Cl)cc2)c1=O	Avidin bead fluor 49
CCOCCCNC(=O)CSc1ccccc1	Avidin bead fluor 51
Cc1cc(Nc2ccccc2)c2c([N+](=O)[O-])ccc(C)c2n1	none
CCc1ccc(OCc2nnc(SCCN3CCOCC3)n2C)cc1	GSH fluor 260
O=C(COC(=O)c1ccc2c(c1)C(=O)N(c1cccc3ncccc13)C2=O)c1ccc(Cl)cc1	none
O=C(COc1ccc2ccccc2c1)NCCNC(=O)COc1ccc2ccccc2c1	none
CNS(=O)(=O)c1ccc(C)cc1	none
CC(C)OP(=O)(c1ccc(N(C)C)cc1)C(O)c1ccccc1F (configuration not stated)	GSH fluor 103
COc1ccccc1N(Cc1cc(=O)[nH]c2ccccc12)C(=O)c1ccccc1	RGS7-Gao reg inconclusive (no result: GSH fluor)
CC(=O)Nc1ccc(C(=O)OC2CCOC2=O)cc1 (configuration not stated)	none
Cc1cc(C(=O)OCC(=O)NC2CCCCC2)c(C)o1	none
Cc1cc(C(=O)OCC(=O)NC(C)C)c(C)o1	GSH fluor 269
Cc1cc(N2CCOCC2)nc(N2CCOCC2)n1	RGS7-Gao reg inconclusive
Cc1cc(C(=O)NC2CCCc3ccccc32)no1 (configuration not stated)	Avidin bead fluor 47
CCOc1ccccc1OCCCC(=O)N1CCN(S(=O)(=O)c2cccc(F)c2)CC1	none
Cc1c(Cl)cccc1N(Cc1ccc(C(=O)O)cc1)S(=O)(=O)c1ccccc1	none
CCOC(=O)C1CCCN(C(=O)c2cc(-c3ccc(F)cc3)nc3ccccc23)C1 (configuration not stated)	none
O[C@@H]1C2CCCC1[C@]1(O)CCCCC1C2 (some centres not stated)	none
C=CCn1c(SCC(=O)c2ccc(O)c(O)c2)nnc1-c1ccccc1OC	GSH fluor 247
C=CCCC(=O)Nc1nc(C)c(-c2csc(Nc3cc(OC)ccc3OC)n2)s1	none
Cc1cccc(-n2nnnc2SCC(=O)c2cc(C)n(CC3CCCO3)c2C)c1 (configuration not stated)	GSH fluor 263
CNC(=O)CC12CC3CC(CC(C3)C1)C2	GSH fluor 261
CCc1nnc(SCc2ccc(C(=O)OC)o2)n1N	GSH fluor 258
C=CCOC(=O)c1cc(-c2ccc(/C=C3\C(=O)NC(=O)C(C#N)=C3C)o2)ccc1Cl	GSH fluor 260
N#CCc1nn2c3c(cnc2c1C#N)C(=O)CCC3	RGS7-Gao reg inconclusive
COC(=O)c1ccccc1NC(=O)CSc1nc(O)cc(=O)n1C1CCCC1	Avidin bead fluor 54
CCN(CC)S(=O)(=O)c1ccc(Cl)c(C(=O)Oc2cccc(-c3cnc4ccccc4n3)c2)c1	none
O=C(Cc1ccccc1[N+](=O)[O-])NCc1ccc(Cl)cc1Cl	none
CCn1cc(C(=O)OCC(=O)Nc2c(C)cccc2C)c(=O)c2ccc(C)nc21	none
CCC(CC)NC(=O)COC(=O)c1cccc(C)c1O	GSH fluor 262
Cc1ccc(C)c(-n2c(-c3ccc(Br)cc3)csc2=NC(=O)c2ccccc2F)c1	RGS7-Gao reg inconclusive (no result: GSH fluor)
COC(=O)c1ccc(-c2ccc(C(=O)N3CCCN(C)CC3)cc2)cc1	GSH fluor 256
O=C(CC1C(=O)NCCN1C(=O)Nc1ccccc1)Nc1ccc2c(c1)OCCO2 (configuration not stated)	Avidin bead fluor 60
CCOCCCNCc1c(Cl)cccc1Cl	Avidin bead fluor 60
COc1ccc2occ(C(=O)c3ccccc3)c2c1	RGS7-Gao reg inconclusive
CC1(C)CC(=O)C2=C(C1)N(c1ccc(F)cc1)C(N)=C(C#N)C2c1cccs1 (configuration not stated)	none
OC(CN1CCCCC1)Cn1c(C(F)(F)F)nc2ccccc21 (configuration not stated)	none
O=C(CN1CCN(c2ccccc2O)CC1)NCCCc1ccccc1	none
Cc1cc(C(=O)N2CCN(C(c3ccccc3)c3ccccc3)CC2)no1	Avidin bead fluor 52
O=C(CN1CCC(NC(=O)c2ccco2)CC1)Nc1cccc2ccccc12	GSH fluor 120
COC(=O)c1cccc(NC(=O)NC23CC4CC(CC(C4)C2)C3)c1	GSH fluor 243
Cc1ccc(S(=O)(=O)Nc2nonc2C)cc1	RGS4-Gao reg 38.4, RGS7-Gao reg 31.3, RGS8-Gao reg 34.3
COc1ccc(S(=O)(=O)Nc2nc3ccccc3s2)cc1	none
COc1ccc(N2CCN(Cc3oc(CO)cc(=O)c3O)CC2)cc1	GSH fluor 250
Cc1ccc(C(=O)COC(=O)c2ccc3c(c2)C(=O)N(c2cccc4ncccc24)C3=O)cc1	RGS4-Gao reg 161.8[activator]
CCOC(=O)c1ccc(NC(=S)Nc2ccc3[nH]c(=O)[nH]c3c2)cc1	RGS7-Gao reg inconclusive (no result: GSH fluor)
CN(CCN1CCc2ccccc2C1)Cc1nc(Cc2ccccc2F)no1	RGS4-Gao reg 28, RGS7-Gao reg 17, RGS16-Gao HTS 20, RGS8-Gao reg 27
Cc1oc(C)c2c(=O)ccc3c(c12)OC(N)=C(C#N)C3c1ccccc1 (configuration not stated)	GSH fluor 585
CC1=NN(c2ccc(N)cc2)C(=O)C1	RGS4-Gao reg 34.7, GSH fluor 223, RGS7-Gao reg 12.4
COC(=O)C(C(=O)OC)c1ccccc1[N+](=O)[O-]	GSH fluor 272
Cc1oc(C)c2c(=O)ccc3c(c12)OC(N)=C(C#N)C3c1ccccc1Cl (configuration not stated)	GSH fluor 138
Cc1ccc(CSc2ncccc2C(=O)O)cc1	none
Cc1nc2ccc(S(=O)(=O)NCC(=O)NC(C)c3ccccc3)cc2s1 (configuration not stated)	none
Cc1nc2ccccc2n1CC(O)Cn1c(C(F)(F)F)nc2ccccc21 (configuration not stated)	RGS4-Gao reg -28, RGS7-Gao reg -8.4, RGS16-Gao HTS -16, RGS8-Gao reg 7.0
CC(/C=N/n1c(-c2ccc(C)cc2)n[nH]c1=S)=C\c1ccco1	none
CN(C)/C=C(\C#N)C(=O)N/N=C(\CC(=O)C(F)(F)F)c1ccco1	none
Cc1onc(-c2c(F)cccc2Cl)c1C(=O)OCC(=O)Nc1c(C)n(C)n(-c2ccccc2)c1=O	GSH fluor 279
CCOC(=O)c1[nH]c2ccccc2c1NC(=O)CCN1CCN(C(=O)OCC)CC1	Avidin bead fluor 132
CCn1c(C)nc2cc(C(=O)N/N=C/c3ccccc3)ccc21	none
O=C(Oc1cccnc1)c1cccc(Cl)c1	GSH fluor 267
N#CC1=C(N)OC2=C(CC/C2=C\c2ccccc2Cl)C1c1ccccc1Cl (configuration not stated)	none
Cc1ccc(CS/C(Nc2ccccc2C)=C(\C#N)C(=O)NCc2ccco2)c(C)c1	none
CCOC(=O)c1c(NC(=O)COC)sc(C)c1C	GSH fluor 126
O=C(NCC(c1cccs1)N1CCOCC1)c1ccc(Cl)c(S(=O)(=O)N2CCOCC2)c1 (configuration not stated)	RGS7-Gao reg inconclusive (no result: GSH fluor)
COc1ccc(CCc2nnc(CCC(=O)NCc3cnc4ccccn34)o2)cc1	none
CC1CCN(C(c2ccc(N(C)C)cc2)c2nnnn2Cc2ccc(F)cc2)CC1 (configuration not stated)	GSH fluor 251
CCCN(CCC)S(=O)(=O)c1ccc(NS(=O)(=O)c2ccc(F)cc2)cc1	Avidin bead fluor 52
CCNc1nc(NC(N)=S)nc(NC(C)(C)C)n1	none

Screening results from PubChem.
